Results taken from PubChem BioAssay AID1346378 (National Center for Advancing Translational Sciences (NCATS), 2018).
Screen size: about 420,000 compounds; about 540 (0.13%) were called active. This is one part of a sample in which actives are shown more often than they occur. Rule as the data show it: active = activity change below about -50%; inconclusive = mostly about -30% to -49%; inactive = weaker than that.

The compounds below were run against Phosphatidylinositol 4-kinase type 2-alpha (Homo sapiens) (UniProt Q9BTU6) (assay: qHTS for small molecular inhibitors of PI4K2A). Details: purified PI4K2A, ADP-Glo luminescence, 1 h; at 76.9 µM, hits give low values.
Excerpt: The phosphatidylinositol 4-phosphate (PI4P) is emerging as a key regulator of lipid transfer in ER-membrane contact sites. The four different phosphatidylinositol 4-kinase (PI4K) enzymes generate PI4P in different membrane compartments supporting distinct cellular processes many of which are crucial for the maintenance of cellular integrity but also hijacked by intracellular pathogens. The goal of this screening project is to search for small molecular inhibitors of PI4K2A based on a high throughput screening strategy.The ADP-Glo assay was used as a starting point to develop a miniaturized version for HTS applications. To implement the HTS screen, the PI4K ADP-Glotrade mark Kinase assay (Promega, V9102) was miniaturized for the 1536-well format used at NCGC.
For the robotic screening, the ADP-Glo assay using the ADP-Glotrade mark Kinase Assay kit from Promega was miniaturized and optimized on 1536-well white solid bottom plates (Greiner Bio-one). The substrate, 1.2 mM PI, prepared in the assay buffer (40mM Tris pH7.5, 20mM MgCl2, 1mM EGTA, 0.4% Triton X-100, 0.5mM DTT, 0.5mg/ml BSA) and PI4K2A enzyme, diluted also in the assay buffer to 4ug/mL, were dispensed onto the plates in equal volumes (1microl/well), pinned with 23 nL/well tested compounds or control followed by dispensation of 1microl/well 300microM ATP. The plates were incubated for one hour. Then, 2 µL/well of ADP-Glo reagent was added and incubated for 40 minutes. Next, 4microL/well of Kinase Detection Buffer was added to the plates and incubated for additional 40 minutes. All incubation steps were performed at ambient temperature. The resulting luminescence signal was measured on Viewlux plate reader (PerkinElmer). Adenosine, a partial non-specific inhibitor, was used as a positive control at 100microM final concentration to assess the assay's quality and plate-to-plate reproducibility. We also used "no enzyme" control to gauge the assay's maximal potential inhibition (IC100).
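Also: -100% = wells without enzyme as full effect.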

Chain of Phosphatidylinositol 4-kinase type 2-alpha (Homo sapiens) (Q9BTU6 whole entry, looked up): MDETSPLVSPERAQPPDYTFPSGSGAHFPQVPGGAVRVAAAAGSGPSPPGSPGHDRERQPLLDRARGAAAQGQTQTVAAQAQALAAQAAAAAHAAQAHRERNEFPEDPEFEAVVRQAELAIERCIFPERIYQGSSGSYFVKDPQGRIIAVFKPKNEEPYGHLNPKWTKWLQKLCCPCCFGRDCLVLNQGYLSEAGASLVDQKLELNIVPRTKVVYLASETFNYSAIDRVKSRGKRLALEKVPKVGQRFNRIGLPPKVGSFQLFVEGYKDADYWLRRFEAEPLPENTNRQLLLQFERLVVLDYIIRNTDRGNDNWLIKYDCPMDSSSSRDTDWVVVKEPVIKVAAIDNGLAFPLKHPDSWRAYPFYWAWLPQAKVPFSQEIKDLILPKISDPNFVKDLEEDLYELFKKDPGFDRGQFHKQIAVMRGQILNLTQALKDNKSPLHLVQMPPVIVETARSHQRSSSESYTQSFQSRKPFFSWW

Activity change, negative = inhibition, active:
Nc1ccc2nc3c(=O)[nH]c(=S)[nH]c3nc2c1 -58.2%
CCC(C)Cn1c(O)cc2nn(-c3nc4ccccc4s3)c(=O)c-2c1C (stereo not drawn) -52%
COc1cccc(C(=O)Nc2ccc(N3CCCC3)cc2)c1 -68.3%
COc1ccc(C(=O)Nc2ccccc2C(=O)N/N=C/c2ccc(O)c(OC)c2)cc1 -68.9%
CCOc1ccc(N/C=C/C(=O)c2ccccc2)cc1 -50.8%
Cc1n[nH]c(=O)nc1N/N=C/c1cccs1 -51.8%

Activity change, negative = inhibition, inactive:
O=C(Nc1c(C(=O)N2CCN(c3ccc(F)cc3)CC2)oc2ccccc12)c1ccco1 -1.83%
CO/N=C(/C(=O)N[C@@H]1C(=O)N2C(C(=O)O)=C(Cn3nnc(C)n3)CS[C@H]12)c1csc(N)n1 -10.8%
COc1ccc(OC)c(NC(=O)C2CCCN(S(=O)(=O)c3ccc4c(c3)CCCC(=O)N4)C2)c1 (stereo not drawn) -2.64%
O=c1cc(-c2ccccc2)[nH]c2nc(Cl)ccc12 3.68%
O=C(Cn1c(=O)n(Cc2cccs2)c(=O)c2cccnc21)Nc1ccc(F)cc1 -2.3%
Cc1cc(C)cc(OCC(=O)Nc2nc(-c3ccc(F)cc3)ns2)c1 -6.03%
OCC1OC(n2cnc3c(N4CCCC4)ncnc32)C(O)C1O (stereo not drawn) -0.936%
CCCCOc1ccc(C(=O)N2CC(=O)Nc3ccc(Br)cc3C2c2ccc(F)cc2)cc1 (stereo not drawn) 0.252%
CC(C)c1ccc(C2CC(=O)N3CN(C4CCCCC4)CSC3=C2C#N)cc1 (stereo not drawn) -15.6%
Cc1cc2oc(C(=O)N(Cc3ccc(Cl)cc3)Cc3ccco3)c(C)c2cc1Cl -5.36%
CCC(=O)Nc1cccc(-c2nc3cc(C)ccc3o2)c1 -9.07%
Cc1ccc(Cc2c(-c3ccco3)nc3ccc(Cl)cn23)cc1 -30%
CCc1ccc(NC(=O)c2cnc3c(-c4ccccc4)c(C)nn3c2C)cc1 0.0021%
CNC(=O)c1ccc(-c2nc(CN3CCc4ccccc43)c(C)o2)cc1 2.42%
CC(C)C[C@H](NC(=O)[C@H](O)[C@H](N)Cc1ccccc1)C(=O)O -0.0848%
CCOC(=O)c1cc2c(=O)n3ccccc3nc2n(CCCOC)c1=NC(=O)C(C)(C)Oc1ccc(Cl)cc1 -2.85%
Cc1cccc(-c2nnc(SCC(=O)N3CCCc4ccccc43)o2)c1 1.17%
COc1cc(C(=O)OC2CCOC2=O)c([N+](=O)[O-])cc1OC (stereo not drawn) 0.815%
CCOc1ccc(C(NC(=O)c2cc(OC)c(OC)c(OC)c2)c2cc(Cl)c3cccnc3c2O)cc1 (stereo not drawn) -3.07%
Cc1ccc(Cl)cc1NC(=O)C(C)n1nnc2sc(-c3ccccc3)cc2c1=O (stereo not drawn) 3.33%
CN(C)c1cc2c(Nc3ccc4c(cnn4Cc4ccccc4)c3)ncnc2cn1 -9.09%
O=C(C1CC1)N1CCc2cc(Br)cc(S(=O)(=O)N3CCN(c4ccccc4F)CC3)c21 -2.46%
COc1ccc(CCNC(=O)CCCn2c(=O)c3ccccc3n(Cc3ccc(F)cc3Cl)c2=O)cc1OC 1.26%
Cc1ccc2ncc(C(=O)Nc3ccc(OC(F)(F)F)cc3)c(=O)n2c1 -0.27%
CCc1ccccc1NC(=O)Cc1ccc(NC(=O)N2CCCCc3ccccc32)cc1 -0.392%
NC1CCN(O)C1=O (stereo not drawn) 0.196%
COC(=O)CN1C(=O)CSc2ccc(S(=O)(=O)Nc3cc(C)ccc3C)cc21 -1.14%
COc1cc(CNC(=O)c2cc3n(n2)CCCN(Cc2cccc(F)c2)C3=O)cc(OC)c1OC -0.346%
COc1ccc(OC)c(NC(=O)CSc2nc3ccccc3nc2N2CCCCC2)c1 3.46%
Cc1ccc(Oc2c(C(F)(F)F)oc3c(CN4CCCCC4)c(O)ccc3c2=O)cc1 -2.18%
CCS(=O)(=O)N1CCc2cc(C(=O)NCc3ccc(OC)cc3)ccc21 -0.384%
CC(=O)Nc1ccc(NC(=O)c2cc3sccc3n2Cc2ccc(F)cc2)cc1 -0.493%
CCc1ccccc1NC(=O)c1ccc(F)c(S(=O)(=O)NC2CCCCCC2)c1 3.89%
CCC1=Nc2cc(C(=O)NCC(C)c3ccccc3)ccc2Sc2ccc(C)cc21 (stereo not drawn) -0.814%
CCc1ccc(CN(Cc2ccco2)C(=O)COc2ccc(Cl)c(C)c2)cc1 -7.93%
CCOC(=O)c1c(C)[nH]c(C)c1S(=O)(=O)N1CCC(C(=O)Nc2ccc(C)c(Cl)c2)CC1 0.586%
CCOc1cc(-c2nnc(SCC(=O)NC3CCCC3)nc2-c2ccc(OC)c(OCC)c2)ccc1OC 1.43%
CC(=O)c1c(C)n(S(=O)(=O)c2ccc(Cl)cc2)c2ccc(NS(=O)(=O)c3ccc(Cl)cc3)cc12 2.95%
CCC(C)NC(=O)Cn1c(=O)n(-c2ccc(Cl)cc2)c(=O)c2c3c(sc21)CCCC3 (stereo not drawn) -10.3%
C=CC(=O)Nc1ccc(Nc2ccnc(Nc3ccc(N4CCN(C)CC4)cc3)n2)cc1 -9.48%
Cc1ccc(-c2cn3c(n2)sc2cc(C(=O)NCCCc4ccccc4)ccc23)cc1 -1.39%
CCCn1c2ccccc2c2cnn(CC(=O)N(CC)c3cc(C)ccc3C)c(=O)c21 -0.786%
O=S(=O)(NCCc1nnc2ccc(SCc3ccc(Cl)cc3Cl)nn12)c1ccccc1 1.68%
COc1cccc(NC(=O)CN2C(=O)c3ccccc3Sc3ncccc32)c1 0.541%
CC(C)CNc1ncnc2c1nnn2C 1.45%
CCOc1ccc(NS(=O)(=O)c2ccc(N)cc2)nn1 -1.1%
NNC(=O)c1cnn(-c2ccccc2)c1C(F)(F)F 3.06%
